From PubChem BioAssay
Only a selection was taken, and hits are over-represented in it overall.
Pf Dd2 growth = Plasmodium falciparum Dd2 growth inhibition | P. falciparum Dd2 growth, SYBR Green, 72 h | Potency, µM (top dose mostly 28.9 µM), inactives show top-dose activity, negative = inhibition, most hits filed as inhibitors | actives 4.3% (n = 120,000); active = well fitted inhibition curve with a large enough effect;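 note: plate controls were DMSO vehicle for no effect and reference drug for full effect; nearly all actives have a fitted effect of over 65% in size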
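Readout: SYBR Green fluorescence, 485 nm excitation, 535 nm emission, after ~16 h lysis at 37C. Before that, Dd2-infected red cells (2.5% hematocrit) grew 72 h with compound, 29 uM top final concentration.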
* marks the source's active call; other numbers are inactive results; i = inactive; [ ] = dose if it differs, or a comment. Potency is the fitted concentration of half-maximal effect.

SMILES | Pf Dd2 growth
CCC(C)NC(=O)c1ccc2c(c1)N(Cc1ccccc1)C(=O)c1ccccc1S2 (stereo not given) | -30%
O=S(=O)(Cc1ccccc1)N1CCC(N2CC(OCC3CC3)C23CCOCC3)CC1 (stereo not given) | i
O=C(Nc1ccc(F)c(Cl)c1)C1=NO[C@@H]2CN(Cc3cccnc3)C[C@H]12 | -8%[44.1 µM]
c1ccc(C2(c3nc(C4CCOC4)no3)CCCCC2)cc1 (stereo not given) | -20%
CCCN(C(=O)CCn1cnc2onc(-c3ccc(F)cc3)c2c1=O)c1ccccc1C | 19%
CC1=C[C@@H](CN2CCC(CO)CC2)[C@H](C(C)C)C[C@H]1Cc1nnc(-c2ccccc2)o1 | -16%[44.1 µM]
CC[C@H]1CN2CC[C@H]1C[C@@H]2CNC(=O)Nc1ccc(Br)cc1 | -19%[44.1 µM]
COc1ccc(-c2nc3ccccc3s2)cc1NC(=O)COc1ccc(C)cc1 | 10%
Cc1cccc2nc(-c3ccccn3)c(Nc3ccc(F)cc3)n12 | 3.2µM*
O=C(CCc1ccccc1)N(Cc1cccnc1)c1nc2c(F)cccc2s1 | i
COCCN1CCCC2(CCN(C(=O)Cn3cccnc3=O)C2)C1=O (stereo not given) | 1%
O=C(NC(=O)c1ccccc1)Nc1ccc(-c2cc(C(F)(F)F)nn2-c2ccccc2)cc1 | i
CNc1ccc(-c2nc(-c3ccccn3)no2)cc1[N+](=O)[O-] | -25%
CC(C)c1ccc(NC(=O)c2ccc(F)c(S(=O)(=O)N3CCN(c4ccccc4F)CC3)c2)cc1 | i
O=C([C@@H]1C[C@H](Oc2cccnc2)CN1C(=O)c1n[nH]c(=O)c2ccccc12)N1CCCC1 | i
O=C(NCc1ccco1)N1C[C@@H]2CN(C(=O)C3CC3)C[C@]2(C(=O)O)C1 | 2%
O=C(CCc1nnn2c1CN(Cc1ccc(Br)o1)CC2)N1CCCC1 | -20%
COCCNc1nc2cc(C(=O)N[C@@H]3CC[C@@H](N)C3)ccc2n1C | 4%
O=C1CC2(CCN(Cc3cccnc3)CC2)Oc2ccccc2N1 | -12%[44.1 µM]
CC1=C[C@@H](CN2CCN(c3ccccn3)CC2)[C@H](C(C)C)C[C@H]1Cc1nnc(-c2ccc([N+](=O)[O-])cc2)o1 | 3.5µM*
COCCN1CC2(CCCN(C(=O)CCc3cccc(F)c3)C2)CCC1=O (stereo not given) | -6%
CC(C)C[C@@H]1N[C@H](C(=O)NCCN(C)C)Cc2cn(Cc3ccccn3)c3cccc1c23 | -19%[44.1 µM]
CC(C)OCCCNC(=O)C1Cn2cccc2C(=O)N1Cc1cccnc1 (stereo not given) | -13%
CCc1ccc(S(=O)(=O)c2c(C(=O)c3ccc(C)c(C)c3)cnc3ccccc23)cc1 | 4µM*
COCC(=O)N[C@@H]1CN(Cc2cccc(OC)n2)CC[C@@H]1CO | 8%
SMILES | Pf Dd2 growth
CSc1cccc(NC(=O)NC[C@H]2C[C@@H]3CCN2C[C@@H]3CN(C)c2ccccc2)c1 | 8.9µM*
CCC(CC)c1cc([C@H]2CN3CC[C@H]2C[C@@H]3CO)nc(-c2ccncc2)n1 | 7.1µM*
CC(=O)Nc1ccc(CN2CCn3c(nnc3-c3cccnc3)C2)cc1 | i
Nc1cccc(-c2cn(C[C@H]3CC4CCN3C[C@@H]4C(=O)Nc3ccccc3)nn2)c1 (stereo not given in full) | 7.9µM*
O=C(Cc1ccsc1)N[C@@H]1COCC[C@@H]1OCc1cscn1 | -5%
O=C1NCc2ccccc2CC12CCN(Cc1ccncc1Cl)C2 (stereo not given) | 10%
COc1ccc(CNC(=O)N2[C@H]3CC[C@@H]2c2cnc(-c4ccccc4)nc2C3)cc1 | 11µM*
CN1[C@@H](CCC(=O)N2CCOCC2)CNC(=O)[C@@H]2[C@H]1CCN2C1CCOCC1 | -19%[44.1 µM]
Cc1nc(-c2ccccc2)cc([C@H]2CN3CC[C@H]2C[C@@H]3CNC(=O)CCCC(=O)O)n1 | 20%[44.1 µM]
CC(C)c1ccc(CC(=O)N2CCCc3ncc(C(=O)NCCc4ccccc4)cc32)cc1 | i
COc1ccccc1N1CCN(CC(O)COc2cc(C)cc(C)c2)CC1 (stereo not given) | 42%
COc1cc2c(cc1OCC1CC1)NC(=O)C21CCN(c2ncc(F)cn2)CC1 | i
Cc1ccc(C(=O)NC[C@H]2C[C@@H]3CCN2C[C@@H]3c2cc(-c3cccs3)nc(C)n2)cc1 | 7.1µM*
CC(C)c1ccc(CC(=O)N2CCCc3ncc(C(=O)NCC(C)(C)CO)cc32)cc1 | i
O=C(Cc1cccnc1)N1CCOCC2(CN(Cc3cc(F)cc(F)c3)C2)C1 | 36%[44.1 µM]
CNC(=O)C(C)(C)N1CCC[C@H]1C(=O)N1CCc2ccccc2C1 | i
CCN1CC(c2ccccc2)CC2(CCN(C(=O)c3ccn(CC)n3)CC2)C1 (stereo not given) | 9%
CCOc1ccc(CN2C(=O)c3ccccc3Sc3ccc(C(=O)NCc4ccco4)cc32)cc1 | 5µM*
